Source: PubChem (several laboratories)
PHOSPHO1 block = inhibitors of human PHOSPHO1 phosphatase; inhibition, % at 13.3 µM; recombinant PHOSPHO1, absorbance phosphatase assay; 1.1% of 290,000 active; Q8TCT1; AID 1565; in the data active means inhibition above about 60%
HDAC3 inhib = inhibitors of human histone deacetylase 3 | recombinant HDAC3, fluorogenic peptide/trypsin coupled, fluorescence | AID 2718 | O15379 | 0.15% of 320,000 active | inhibition, % at 8.3 µM; in the data active means inhibition above about 26%, passing the limit was not always enough; inconclusive means no clear call, values can overlap the other calls
p-CIP stab down = compounds decreasing mouse p/CIP protein stability; Q05BA5; F442A p/CIP-EGFP cells, EGFP fluorescence, 16 h; decrease of EGFP signal, % at 10 µM; 0.01% of 290,000 active;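 active means EGFP signal decrease of at least 30% at 10 µM or well 3 SD below plate mean, unless failing retest; inactive means the rest, including hits failing retest or dose response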
Target sequence (Q05BA5 1-1403): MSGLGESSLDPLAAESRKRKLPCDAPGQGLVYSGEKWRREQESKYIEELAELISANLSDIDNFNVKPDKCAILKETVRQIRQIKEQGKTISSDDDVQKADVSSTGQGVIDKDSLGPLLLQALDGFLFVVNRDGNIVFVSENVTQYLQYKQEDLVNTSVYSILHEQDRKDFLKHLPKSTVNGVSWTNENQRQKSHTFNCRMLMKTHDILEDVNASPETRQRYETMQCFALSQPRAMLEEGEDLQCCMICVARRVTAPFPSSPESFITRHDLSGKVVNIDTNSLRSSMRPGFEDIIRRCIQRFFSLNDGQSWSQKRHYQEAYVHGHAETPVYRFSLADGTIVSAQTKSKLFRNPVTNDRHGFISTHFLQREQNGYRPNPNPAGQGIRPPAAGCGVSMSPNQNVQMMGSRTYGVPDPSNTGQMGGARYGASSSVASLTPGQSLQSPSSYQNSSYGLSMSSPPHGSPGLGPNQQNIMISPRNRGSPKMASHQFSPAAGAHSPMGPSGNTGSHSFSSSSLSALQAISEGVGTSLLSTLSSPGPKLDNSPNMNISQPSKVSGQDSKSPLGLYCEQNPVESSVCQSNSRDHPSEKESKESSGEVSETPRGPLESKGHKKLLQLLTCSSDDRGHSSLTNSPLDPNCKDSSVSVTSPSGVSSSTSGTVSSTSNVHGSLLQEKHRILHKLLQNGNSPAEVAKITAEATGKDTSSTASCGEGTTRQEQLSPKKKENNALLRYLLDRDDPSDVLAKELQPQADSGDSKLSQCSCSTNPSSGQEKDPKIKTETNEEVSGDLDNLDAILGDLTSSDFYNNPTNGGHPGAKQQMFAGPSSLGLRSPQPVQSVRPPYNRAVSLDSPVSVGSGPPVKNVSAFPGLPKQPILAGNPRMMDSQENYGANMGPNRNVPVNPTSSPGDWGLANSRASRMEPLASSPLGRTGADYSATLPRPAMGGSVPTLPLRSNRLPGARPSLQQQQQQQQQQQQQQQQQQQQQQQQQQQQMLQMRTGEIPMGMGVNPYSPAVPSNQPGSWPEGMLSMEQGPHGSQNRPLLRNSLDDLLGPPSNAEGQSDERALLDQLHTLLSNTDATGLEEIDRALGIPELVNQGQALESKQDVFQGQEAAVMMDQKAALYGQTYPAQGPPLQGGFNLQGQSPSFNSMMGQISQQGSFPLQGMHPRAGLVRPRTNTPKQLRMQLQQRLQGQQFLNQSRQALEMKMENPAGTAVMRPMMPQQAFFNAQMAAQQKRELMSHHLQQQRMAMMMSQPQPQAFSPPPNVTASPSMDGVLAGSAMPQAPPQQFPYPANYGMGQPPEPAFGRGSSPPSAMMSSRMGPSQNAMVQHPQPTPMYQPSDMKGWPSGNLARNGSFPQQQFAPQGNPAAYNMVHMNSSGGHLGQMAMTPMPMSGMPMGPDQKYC
SUMO Mot1 rescue = inhibitors of SUMOylation pathway: yeast Mot1-301 growth rescue | growth rescue, % at 18.8 µM | 1% of 320,000 active | S. cerevisiae Mot1-301 growth rescue, ATP luminescence, 38.5C; percent above DMSO median, 100 means doubled;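 active means every valid replicate shows activation above 250% relative to neutral control wells; inactive means the rest, any valid replicate at or below 250%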;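 further: OY570 slx delta 5 strain wells were the positive control but not used for scaling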
PvdQ inh = P. aeruginosa PvdQ acylase inhibition. inhibition, % at 10 µM. purified PvdQ acylase, fluorescence plate reader. 0.063% of 340,000 active; in the data active means inhibition above about 30%, passing the limit was not always enough; inconclusive means no clear call, values can overlap the other calls;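 further: 0% = vehicle neutral wells and 100% = reference inhibitor wells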
JMJD2C inh = inhibitors of human GASC-1 (JMJD2C) demethylase | Q9H3R0 | GST-JMJD2C(1-420) H3K9me3 demethylation, DELFIA europium | inhibition, % at 2.35 µM | 0.069% of 330,000 active;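 active means more than half of a compound's replicate wells show inhibition beyond 50%, single wells judged on their own value; inconclusive means some, but no more than half, of replicates pass 50% inhibition; inactive means no replicate passes 50% inhibition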;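 further: signal counts dimethyl H3K9 product captured on neutravidin plate; 0% = median of DMSO wells and 100% = 0.3 times that DMSO median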
The depositor's hits bear a star; ? = inconclusive; nt = no result shown; + = active, no number. A selection: hits, their analogues and other compounds. The true share with any hit is near 2.2%.

SMILES | PHOSPHO1 block | HDAC3 inhib | p-CIP stab down | SUMO Mot1 rescue | PvdQ inh | JMJD2C inh
O=C(CC1Sc2ncnn2C1=O)Nc1ccccc1 (centres undefined) | 94* | 9 | -9 | 123 | -2 | -18
CC(CCC(=O)NN)C1CCC2C3CCC4CC(O)CCC4(C)C3CCC12C (centres undefined) | nt | nt | nt | nt | -10 | nt
CC(=O)Nc1ccc(NC(=O)c2sc(-c3ccccc3)nc2C)cc1 | 30 | 5 | -13 | -6 | -14 | -11
COCCn1c(SCc2nc3sc(C(=O)OC)c(C)c3c(=O)[nH]2)nc2ccccc21 | 92* | 2 | -11 | -10 | -2 | -2
Cc1ccc(C2=NNC(C(O)C(O)C(O)CO)S2)cc1 (centres undefined) | 84* | 2 | -14 | -19 | -4 | 3
C=CCn1c(-c2c[nH]c3ccccc23)n[nH]c1=S | 101* | 7 | 2 | nt | -13 | -5
CCOC(=O)C1CCN(C(=O)c2c(-c3c(Cl)cccc3Cl)noc2C)CC1 | 7 | -9 | -6 | 476 | 6 | 0
COc1ccc2nc(NC(=O)c3cccc(S(=O)(=O)N4CCOCC4)c3)sc2c1 | 10 | 1 | -8 | 102 | 5 | 8
COc1ccccc1N1CCN(C(=O)C2CCN(C(=O)c3ccc(C(C)(C)C)cc3)CC2)CC1 | 33 | 5 | -4 | -1 | -18 | -25
CC1CCN(C(=O)c2cc(S(=O)(=O)N3CCOCC3)ccc2N2CCCC2)CC1 | nt | 7 | nt | 10 | 0 | -5
Cc1cc(C)nc(NS(=O)(=O)c2ccc(NC(=O)Cc3ccccc3F)cc2)n1 | 37 | 3 | -5 | 1 | -15 | -6
CCn1cc(C(=O)Nc2ccc(OC)c(S(=O)(=O)N3CCCCC3)c2)c(=O)c2ccc(C)nc21 | 11 | -3 | -12 | -14 | 5 | 3
COc1ccc(N2CCN(C(=O)CSc3ncccc3-c3nc4ccccc4[nH]3)CC2)cc1 | 94* | -4 | -3 | -4 | -8 | 13
CC(=O)c1cccc(OCc2cc(C(=O)N3CCC(N4CCCCC4)CC3)no2)c1 | 64* | 1 | 1 | -14 | -14 | 7
COC(=O)c1ccc(OC(=O)c2cccnc2SC)cc1 | 19 | 1 | 5 | 4 | -5 | 1
CCCN(CC(=O)Nc1ccccc1C)C(=O)C1CCN(S(=O)(=O)c2cccc(C(F)(F)F)c2)CC1 | nt | -1 | nt | -9 | -5 | -1
CCN(c1ccc(NC(=O)COC(=O)c2ccc(S(=O)(=O)N3CCCC3)cc2)cc1)C(C)C | 104* | -3 | -1 | 219 | -6 | -2
CC12CN3CC(C)(CN(C1)C3c1ccc3c(c1)OCO3)C2O (centres undefined) | 32 | 0 | 6 | + | -14 | 3
OC(CN1CCN(c2ccccc2F)CC1)c1ccc(F)cc1 (centres undefined) | -11 | 0 | -13 | 15 | -12 | 16
Cn1c(=O)cc(OCC(=O)NCc2cccs2)c2ccccc21 | 16 | -3 | 9 | -3 | -2 | 7
CN1CCN(C(=S)NC(CC(=O)c2ccccc2)c2ccccc2)CC1 (centres undefined) | 21 | -2 | -22 | -4 | -10 | 1
Cc1ccsc1C(=O)OCC(=O)N1CCN(C(=O)c2ccco2)CC1 | 63* | 1 | 4 | 31 | 2 | -8
Oc1ccc2ccccc2c1CN1CCOCC1 | 74* | nt | -5 | -8 | -5 | -2
CCN(CC)c1ccc(/C=N/Nc2ccccc2)c(O)c1 | 91* | 8 | -9 | 35 | -8 | -7
CCN(C(=O)c1coc(=O)c(Br)c1)c1ccc2c(c1)OCO2 | 74* | -6 | -30 | 1 | -4 | -5
SMILES | PHOSPHO1 block | HDAC3 inhib | p-CIP stab down | SUMO Mot1 rescue | PvdQ inh | JMJD2C inh
Cc1ccccc1NC(=O)CSc1ccc(-c2ccc(-n3cccn3)cc2)nn1 | nt | -1 | nt | -2 | 5 | -3
CCOc1ccccc1NC(=O)C1CCN(C(=O)c2cccs2)CC1 | 41 | 0 | -8 | -4 | -3 | 1
Nc1nonc1-n1nnc(C(=O)N/N=C/c2ccncc2)c1CSc1ccccc1 | 20 | -1 | -22 | 9 | 11 | 1
COc1ccc(C(=O)Nc2ccc(S(=O)(=O)Nc3ncccn3)cc2)cc1OC | 60* | 2 | -5 | 5 | -13 | -20
Cc1ccc(-n2c(C)cc(/C=c3/sc4nc5ccccc5n4c3=O)c2C)cc1 | 62* | 5 | -8 | -23 | nt | -5
C/C(N)=C(/C#N)C(=O)CSc1nnc(Nc2cccc(C)c2C)s1 | 39 | 2 | -12 | 41 | 5 | 1
CCCCC1CCC(C(=O)N(CC(C)C)c2c(N)n(Cc3ccccc3)c(=O)[nH]c2=O)CC1 (centres undefined) | nt | 2 | nt | 476 | nt | 37
Cc1sc2nc(SCc3nc4ccccc4[nH]3)n(Cc3ccco3)c(=O)c2c1C | -40 | 4 | -3 | 13 | 5 | 7
CCOc1ccccc1Nc1nc(-c2sc(NC(=O)c3ccccc3)nc2C)cs1 | 88* | -2 | -6 | -33 | nt | -13
CCOC(=O)C1=C(C)Nc2ccccc2N/C1=N\S(=O)(=O)c1cc(C(=O)O)ccc1Cl | nt | 9 | nt | 9 | -15 | -5
Cc1ccc(S(=O)(=O)Nc2ccc3c(c2)C(=O)N([C@H](C)CO)C[C@H](C)[C@@H](CN(C)Cc2ccc(-c4ccccc4)cc2)O3)cc1 | nt | ? | nt | 8 | -11 | 56*
COCc1cc(C)c(C#N)c(=S)[nH]1 | 42 | 1 | 2 | -10 | -5 | -2
Cc1nc(-c2ccccc2)nc2sc(C(=O)c3ccc(F)cc3)c(N)c12 | 10 | -2 | -8 | 18 | -4 | -10
CCOC(=O)N1CCN(C(=O)CSc2nnc(Cc3cccn3C)n2CCc2ccccc2)CC1 | 62* | 2 | -11 | 12 | -7 | -2
Cc1ccc(S(=O)(=O)N/N=C/c2cc(Br)c(C)o2)cc1 | 91* | 7 | -9 | -9 | -18 | 10
O=S1(=O)CCOC[C@H](c2ccccc2)N1Cc1cccc(Cl)c1 | -19 | -1 | -3 | -9 | 43* | 5
O=S(=O)(NCCS(=O)(=O)N1CCN(c2ccccc2)CC1)c1ccccc1 | 35 | -4 | -10 | 5 | 11 | 1
Cc1c(C(=O)N2CCN(S(C)(=O)=O)CC2)oc2ccccc12 | -17 | -16 | -9 | -26 | -7 | -3
Cc1ccccc1NS(=O)(=O)c1ccc2c3c(cccc13)C(=O)N2C | 36 | -8 | -1 | 351* | -7 | 5
CSc1nnc(CCNS(=O)(=O)c2ccc(Br)cc2)n1C | 10 | -2 | -6 | -1 | -13 | 3
